Data reported in PubChem BioAssay AID588499 (NMMLSC, 2011).
Among all 360,000 compounds or so, about 610 (0.17%) were called active. Roughly 2% stayed inconclusive and do not appear here. No stated cut-off is given here; in the data, active means inhibition above about 30%; inconclusive means no clear call, values can overlap the other calls; inactive means below that. Many of the other results were omitted from the sample, so actives are more common in it than they were.

The compounds below were run on Botulinum neurotoxin type A light chain protease (Clostridium botulinum A str. ATCC 3502) (assay: blockers of BoNT/A LC substrate cleavage – biochemical, flow cytometry, MLPCN library, primary screen (AID 588499; further: plate controls were buffer without enzyme for full effect and enzyme alone for no effect)). Conditions: multiplex microsphere protease substrate cleavage, at 10 µM, hits give high values.

| Structure (SMILES) | inhibition |
| --- | --- |
| Cc1onc(-c2ccccc2Cl)c1C(=O)N(Cc1ccc(N(C)C)cc1)C(C)C | -3.2% (inactive) |
| CCn1c(O)c(N=NC2=NC(=O)CS2)c2cc(C)ccc21 | -0.3% (inactive) |
| CCN1/C(=C\c2ccc3ccccc3[n+]2CC)Sc2cc(C)ccc21 | 71.1% (active) |
| O=C(CC(NC(=O)c1ccccc1)c1ccccc1)Nc1ccc(F)c(F)c1 (stereo unspecified) | -0.5% (inactive) |
| O=C(O)CN(Cc1ccco1)S(=O)(=O)c1ccc(F)cc1 | -0.4% (inactive) |
| Cc1c(CC(=O)N2CCN(C(=O)C3COc4ccccc4O3)CC2)c(=O)oc2c(O)c(O)ccc12 (stereo unspecified) | 3.7% (inactive) |
| COc1ccc(S(=O)(=O)N(CCCN2CCCC2=O)Cc2cc3c(C)ccc(C)c3[nH]c2=O)cc1 | 0.4% (inactive) |
| CC(C)(C)CC(=O)Nc1nc(C(N)Cc2ccc(C(F)(F)F)cc2)cs1 (stereo unspecified) | -0.5% (inactive) |
| Cc1cccc(S(=O)(=O)N(C)C[C@H]2OCc3cnnn3CCCC(=O)N([C@@H](C)CO)C[C@H]2C)c1 | -0.3% (inactive) |
| COC(=O)[C@]12CCCCC=C1N(CCC1=CCCCC1)C(=O)[C@H](CC(=O)NCC1CCCCC1)C2 | 0% (inactive) |
| O=C(c1cccc(-n2cccc2)c1)N1CCN(S(=O)(=O)c2ccc(F)cc2)CC1 | -0.8% (inactive) |
| O=c1c(-c2ccccc2Cl)c[nH]n1-c1ccccc1 | 1.7% (inactive) |
| Cc1cc(-c2nnc(CCC(=O)NC(c3ccccc3)c3ccccc3)o2)no1 | 0.3% (inactive) |
| CCOC(=O)C1=C(C)NC2=C(C(=O)CC(C)(C)C2)C1c1ccsc1 (stereo unspecified) | 1.6% (inactive) |
| Nc1ncnc2c1cnn2C1CC(O)C(CO)O1 (stereo unspecified) | 0.6% (inactive) |
| CC(C)C(C)(C#N)NC(=O)CSc1nncn1-c1ccccc1 (stereo unspecified) | -0.7% (inactive) |
| Cc1cc([N+](=O)[O-])nn1Cc1ccc(F)cc1 | -0.3% (inactive) |
| CC1=CCC2C(=O)N(c3cccc(C(=O)NC(C)c4ccccc4)c3)C(=O)C2C1 (stereo unspecified) | -3.1% (inactive) |
| CC(C(=O)NC1CCS(=O)(=O)C1)N1C(=O)/C(=C/c2ccc(Cl)cc2)SC1=S (stereo unspecified) | 2.3% (inactive) |
| C=C1C(=O)[C@]23C[C@H]1CCC2[C@@]1(C)C(C[C@@H]3O)[C@](C)(C(=O)O)CC[C@@H]1O (stereo partly specified) | 0.1% (inactive) |
| CC(NCc1nc2ccccc2n1C)C12CC3CC(CC(C3)C1)C2 (stereo unspecified) | 0% (inactive) |
| C[C@H](CO)N1C[C@H](C)[C@@H](CN(C)C(=O)C2CCCCC2)OCc2cnnn2CCCC1=O | -0.2% (inactive) |
| CC1(C(=O)Nc2cccc(Oc3ccccc3)c2)CCN1Cc1ccccc1Cl (stereo unspecified) | -0.1% (inactive) |

| Structure (SMILES) | inhibition |
| --- | --- |
| O=c1[nH][nH]c2c1[C@H](c1ccc(Cl)cc1)O[C@H](CCc1ccccc1)C2 | -0.3% (inactive) |
| O=C(/C=C(O)/C=C/c1ccc(O)cc1)/C=C/c1ccc(O)cc1 | 38.1% (active) |
| CCc1nc2c(OCC(=O)C(C)(C)C)cccn2c1N(C)C(=O)c1ccccc1F | -0.5% (inactive) |
| O=C(NCCc1ccco1)C(=O)NCCC1CCCCN1S(=O)(=O)c1ccccc1 (stereo unspecified) | -3.9% (inactive) |
| COc1cc(/C=C2\SC(=S)N(Nc3ncc(C(F)(F)F)cc3Cl)C2=O)cc(OC)c1OC | 82.7% (active) |
| Cc1ccc(C)c(NC(=O)CN(C)C(=O)COc2ccc3ccccc3c2)c1 | -0.4% (inactive) |
| O=C(NCc1ccccc1)C1c2ccccc2OCC(=O)N1C1CC1 (stereo unspecified) | 0% (inactive) |
| COc1cccc(C=CC(=O)C=CC=Cc2ccccc2)c1 | 0.9% (inactive) |
| COC(=O)c1c(NC(=O)COC(=O)[C@@H](NS(=O)(=O)c2ccccc2)C(C)C)sc2c1CCC2 | -0.3% (inactive) |
| CC1(C(=O)NCc2ccc3c(c2)OCO3)CCN1C(=O)Cc1cccs1 (stereo unspecified) | -0.2% (inactive) |
| COc1ccc(OC)c(NC(=O)C2CCCN2S(=O)(=O)c2cccc3nsnc23)c1 (stereo unspecified) | 0.9% (inactive) |
| CCC(=O)N(C)C(c1ccccc1Cl)c1nnnn1-c1c(C)cccc1C (stereo unspecified) | -0.4% (inactive) |
| CCNC(=S)N1CCN(c2ncccn2)CC1 | 1.2% (inactive) |
| O=C(NCCCn1ccnc1)C(=O)c1cn(CC(=O)N2CCCCCC2)c2ccccc12 | 30.5% (active) |
| O=C1[C@@H]2C(c3cccnc3)=NO[C@@H]2C(=O)N1c1ccc(Cl)cc1Cl | -0.1% (inactive) |
| CCN1CCN(c2ccc(S(=O)(=O)N3CCCCC3)cc2NC(=O)Cc2c(Cl)cccc2Cl)CC1 | -1.8% (inactive) |
| CCOC(=O)C1CCN(C(=O)CN2C(=O)c3cccnc3Oc3ccc(C)cc32)CC1 | -1% (inactive) |
| O=c1cnnc(Nc2ccccc2F)[nH]1 | -1.3% (inactive) |
| CC(C)c1nc(CNC(=O)CC2C(=O)NCCN2Cc2cccc(F)c2F)cs1 (stereo unspecified) | 0% (inactive) |
| COc1ccc(-c2cc3c(c4c2ccn4C)C2CCC3C2)cn1 (stereo unspecified) | 52.1% (active) |
| CCCCCc1c(-c2ccc(OC)c(OC)c2)ncn1CCc1ccccc1OC | -0.2% (inactive) |
| COc1ccc(/C(=N\O)c2nccc3cc(OC)c(OC)cc23)cc1OC | -0.2% (inactive) |
| O=C(Nc1ccc2c(c1)[C@@H]1C[C@@H](CC(=O)N3CCCCC3)O[C@@H](CO)[C@@H]1O2)NC1CCCCC1 | 0.1% (inactive) |
